# Shown are actives, neighbours in structure and some others; about 3.6% of the full set was active somewhere.
# Sfp inh = blocks B. subtilis Sfp PPTase activity; 310,000 compounds, 3.5% hits; AID 1490; Potency, µM, without a hit: largest response in the series, negative = inhibition, usual class: inhibitors; Biochemical Sfp PPTase activity, qHTS; Q9F4F7;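 also: the enzyme is Sfp with the accession as filed and its product quenches rhodamine fluorescence; 0% = enzyme reaction without inhibitor and -100% = no enzyme wells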
#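 After 15 min at room temperature with compound, 15 nM Sfp received 5 uM rhodamine-CoA plus 12.5 uM BHQ-2-ybbR (50 mM Hepes pH 7.6, 10 mM MgCl2). Rate came from the fluorescence difference over 30 min, ex 525/em 598 nm.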
# KAT2A inh = inhibitors of human GCN5L2 histone acetyltransferase; GCN5L2 HAT assay, ThioGlo1 CoA-SH fluorescence; Potency, µM (titrated, usually from 58.9 µM), for inactives: at the highest dose activity change, negative = inhibition, actives largely listed as inhibitors; 390,000 compounds, 0.21% hits; Q92830; AID 504327; also: % is scaled to controls: 0 for no effect and ±100 for the full control effect
#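 GCN5L2 (20 nM) in 50mM HEPES pH 7.5, 0.1mM EDTA, 0.01% Tween-20 preincubated 15 min with compounds at room temperature. Reaction started with H3(1-25) 75uM, acetyl-CoA 70uM, ThioGlo1 50uM; CoA-thiol fluorescence (Ex340/Em540) read at 0 and 20 min.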
# IMPase Li cell = cell-permeable IMPase inhibitors with lithium potentiation; CHO-M1 cells, IP1 TR-FRET (IP-One), carbachol + lithium; Potency, µM (top dose mostly 59.4 µM), for inactives: top-dose activity, negative = IMPase inhibition, usual class: inhibitors; 210,000 compounds, 0.35% hits;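 also: IP1 builds up when IMPase is blocked and the TR-FRET signal falls; plate controls were basal vehicle for no effect and high inhibitor control for full effect; nearly all actives have a fitted effect of over 50% in size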
#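 Readout is a homogeneous TR-FRET IP1 immunoassay (Ex 320, Em 665 and 620), where raised cytosolic IP1 lowers signal. Cells were CHO-M1 treated 30 min at 37C with test compounds plus a little lithium; AC50 values came from Hill-equation fitting.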
# Epigenetic reg = regulators of epigenetic silencing causing reporter derepression in mouse cells. murine LDR cells, GFP reporter derepression, 30 h. Potency, µM (highest dose often 53.9 µM), without a hit: at the highest dose GFP activation, most hits filed as activators. 280,000 compounds, 0.2% hits; also: % of control where 0% means no effect; nearly all actives have a fitted effect of over 60% in size
#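 Derepression of a silenced CMV-GFP reporter in murine LDR cells is scored by enumerating GFP-positive cells with a laser-scanning microplate cytometer after 30 hours of treatment at 37 C.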
# NPSR antag = neuropeptide S receptor (human) antagonism, cAMP; CHO-NPSR cells, cAMP TR-FRET, antagonist mode; Potency, µM (top dose mostly 38.3 µM), for inactives: top-dose activity change, negative = inhibition, usual class: inhibitors; 220,000 compounds, 1% hits; AID 1461; also: % is scaled to controls: 0 for no effect and ±100 for the full control effect; nearly all actives have a fitted effect of over 50% in size
# JMJD2E inh = blocks human JMJD2E demethylase activity; B2RXH2; JMJD2E catalytic domain, FDH-coupled NADH fluorescence (FDH is formaldehyde dehydrogenase); Potency, µM (top dose mostly 57.1 µM), without a hit: top-dose activity change, negative = inhibition, hits mostly inhibitors; 230,000 compounds, 1.6% hits; AID 2147; active = well fitted inhibition curve with a large enough effect, not every such curve was filed as active; inconclusive = small, poorly fitted or top-dose-only effect, or another doubt; inactive = no such curve, though single readings can be large or run the other way;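 also: 0% = wells with enzyme and -100% = buffer wells without enzyme; nearly all actives have a fitted effect of over 50% in size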
# Target sequence (B2RXH2 1-337 limits assumed): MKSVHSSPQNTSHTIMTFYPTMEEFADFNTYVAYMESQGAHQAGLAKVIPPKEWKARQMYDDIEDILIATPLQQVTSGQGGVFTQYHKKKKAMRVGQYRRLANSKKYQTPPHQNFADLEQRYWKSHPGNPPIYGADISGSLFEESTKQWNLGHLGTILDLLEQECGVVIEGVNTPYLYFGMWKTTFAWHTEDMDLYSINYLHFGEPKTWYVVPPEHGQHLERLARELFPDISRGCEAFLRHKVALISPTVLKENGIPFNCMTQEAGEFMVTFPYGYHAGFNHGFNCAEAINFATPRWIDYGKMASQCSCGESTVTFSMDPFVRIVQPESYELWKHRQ
# * marks the source's active call; other numbers are inactive results; ? = inconclusive; . = no result given; [ ] = remark or other dose. Unless noted, calls follow the shape of the dose curve; as a rule, active = well fitted curve in the direction sought with a large enough effect; inconclusive = small, poorly fitted or top-dose-only effect, or another doubt; inactive = no such curve, though single readings can be large; an effect the other way counts as inactive or inconclusive. Potency is read from the fitted curve at half-maximal effect.
SMILES,Sfp inh,KAT2A inh,IMPase Li cell,Epigenetic reg,NPSR antag,JMJD2E inh
Cc1c(Cl)sn(-c2ccc(Cl)cc2)c1=O,0.71µM*,10µM*,20%,1%,2.5µM*,-1%
O=C1CCCc2c1cc(C(=O)NC1CCSC1=O)c(=O)n2-c1ccccc1 (centres undefined),50µM*,0%,-15%[38.3 µM],-1%,-18%[46.1 µM],?
CN(C)CCCN(C(=O)c1ccc2c(c1)CCCC2)c1nc2c(F)cccc2s1,40µM*,16%,20%,1%,17%,4%
CN(C)C(=O)c1ccc(-c2ccc3ncnc(NCc4ccccc4)c3c2)cc1,17%,-9%,4%,.,.,.
CC(CNC(=O)c1cccnc1)NC(=O)c1cccnc1 (centres undefined),2%,1%,.,.,.,.
COc1ccc2nc(Nc3sc4c(c3C(N)=O)CCCC4)sc2c1,45µM*,-10%,1%,?,-8%,1%
CC[C@H](C)[C@H](NC(=O)[C@H](CC(=O)O)NC(=O)[C@H](CC(C)C)NC(=O)[C@H](Cc1cnc[nH]1)NC(=O)[C@H](C)NC(=O)[C@H](Cc1ccccc1)NC(=O)[C@H](Cc1ccc(O)cc1)NC(=O)[C@@H](NC(=O)[C@H](C)NC(=O)[C@H](CCC(=O)O)NC(=O)[C@H](CCC(=O)O)NC(=O)[C@H](CC(=O)O)NC(=O)CCC(=O)O)C(C)C)C(=O)N[C@H](C(=O)N[C@@H](Cc1c[nH]c2ccccc12)C(=O)O)[C@@H](C)CC,0%,0%,.,.,.,.
Cn1c(C(=O)N2CCCC2)cc2c(=O)n(C)c3ccccc3c21,12%,-14%,0%[38.3 µM],0%,-6%[46.1 µM],-17%
Cc1ccc(NC(=S)Nc2ccc(C(C)C)cc2)cc1S(=O)(=O)N1CCCCCC1,56µM*,-15%,19%,1%,-22%,3%
Ic1ccc2c(c1)N(c1ccccc1)c1cc(Nc3ccc4nc5ccc(I)cc5[n+](-c5ccccc5)c4c3)ccc1N2,.,.,6%,.,.,.
Cc1c(Cl)cccc1NC(CC(=O)c1ccccc1)C(=O)OCC(=O)c1cccs1 (centres undefined),8.9µM*,-5%,.,-1%,-15%[46.1 µM],-2%
O=C(N/N=C1/C[C@@H](O)[C@@H](O)[C@@H]2[C@@H]3C(=O)N(C[C@@H]4CCCO4)C(=O)[C@H]3CC[C@@H]12)OCc1ccccc1,5%,.,.,0%[10.1 µM],.,.
O=C1NC(c2ccccn2)Nc2sc3c(c21)CCC3 (centres undefined),32µM*,1%,-10%[38.3 µM],0%,?,?
CC(C)c1cc(C(C)C)c(S(=O)(=O)Nc2cccc3cccnc23)c(C(C)C)c1,-1%,.,.,.,.,.
O=c1[nH]c(N/N=C/c2ccccc2)nc2ccccc12,8%,-1%,-2%,0%,-6%[46.1 µM],?
Cn1c(NC(=O)c2ccccc2)c(-c2ccccn2)c(=O)c2ccccc21,-3%,32%,22µM*,-11%,11%[46.1 µM],4%
CCN1/C(=C2\SC(=S)N(Cc3ccccc3)C2=O)Sc2ccccc21,-3%,-2%,3%,13µM*,-8%[46.1 µM],9%
CC1CCc2c(sc3nnn(Cc4ccc(F)cc4)c(=O)c23)C1 (centres undefined),.,-7%,.,1%,.,.
C[n+]1ccccc1/C=N/O,11%,-1%,6%,-1%,11%,0%
Fc1ccc(-c2nn3c(C4COc5ccccc5O4)nnc3s2)cc1 (centres undefined),40µM*,-1%,4%[38.3 µM],-1%,-7%[46.1 µM],-5%
Cc1cc(Nc2ccc(Cl)cc2)n2cnnc2n1,.,-1%,.,-1%,.,.
COc1ccc(NC(=O)CSC2=Nc3ccccc3C3=NC(CC(=O)NCCc4ccccc4)C(=O)N23)cc1 (centres undefined),.,-19%,.,0%,.,.
Cc1cc(C)nc(N/N=C/c2ccccc2OCc2ccccc2)n1,-8%,-4%,-4%,0%,-32%,-8%
N#C/C(=C\c1ccccc1)C(=O)NCc1ccc(F)cc1,-2%,-8%,.,.,.,.
COc1ccccc1NC(CC(=O)c1ccccc1)C(=O)OCC(=O)c1ccc(F)cc1 (centres undefined),?,23%,4%,2%,-3%[46.1 µM],-3%
COC(=O)c1cccnc1NC(=S)NNC(=O)c1ccncc1,10µM*,-2%,23%[38.3 µM],7%,4%[46.1 µM],-18%
CCOC(=O)c1cnc2ccc(OCC)cc2c1NCc1ccccc1OC,56µM*,-6%,20%,-1%,?,4%

# Screens from PubChem.
